CHO-K1 Ca PAM: M1 PAM counterscreen hit in parental CHO-K1 cells; ATP EC20, Fluo-8 calcium fluorescence; 0% at ATP EC20, 100% at ATP max; AID 602247; 360,000 compounds, 0.02% hits; activation, % at 3 µM;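 active = activation above the run cutoff, the mean activation of all test compounds plus 3 SD, cut at about 40% in these data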;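 also: peak over basal fluorescence ratio in a 140 s read after ATP addition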
CHO-K1 Ca antag: nonselective inhibitor or artifact in parental CHO-K1 cells; ATP-induced calcium, Fluo-8 fluorescence; inhibition, % at 3 µM; 360,000 compounds, 0.6% hits; AID 602250;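 active = inhibition above a per-plate cutoff, the plate's mean sample inhibition plus 3 SD, cut at about 24% in these data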;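 also: 0% = DMSO plus EC80 ATP and 100% = DMSO alone without ATP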
M1 PAM: human CHRM1 positive allosteric modulation; P11229; CHO-K1 hM1, Fluo-8 calcium fluorescence, ACh EC20; 0% = ACh EC20, 100% = maximal ACh; activation, % at 3 µM; 360,000 compounds, 0.088% hits; AID 588819; in the data active = activation above about 19%, passing the limit was not always enough
Target sequence (P11229 whole entry, looked up): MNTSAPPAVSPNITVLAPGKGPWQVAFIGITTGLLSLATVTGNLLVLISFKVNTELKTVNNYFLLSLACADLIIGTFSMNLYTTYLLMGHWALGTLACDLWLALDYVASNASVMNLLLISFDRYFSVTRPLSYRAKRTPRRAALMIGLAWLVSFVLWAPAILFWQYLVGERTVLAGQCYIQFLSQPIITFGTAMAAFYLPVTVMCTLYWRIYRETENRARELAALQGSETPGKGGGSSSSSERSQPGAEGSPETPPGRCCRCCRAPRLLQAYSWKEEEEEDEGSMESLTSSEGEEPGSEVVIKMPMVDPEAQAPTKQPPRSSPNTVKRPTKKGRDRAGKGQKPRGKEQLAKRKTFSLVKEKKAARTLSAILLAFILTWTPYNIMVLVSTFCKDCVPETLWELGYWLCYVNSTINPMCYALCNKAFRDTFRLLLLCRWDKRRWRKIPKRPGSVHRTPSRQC
CHRM1 agonist: agonists of human M1 muscarinic receptor | AID 588814 | activation, % at 3 µM | P11229 | 360,000 compounds, 0.33% hits | CHO-K1 hM1, Fluo-8 calcium fluorescence, agonist mode; 0% DMSO, 100% acetylcholine EC100;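 active = activation above the run's mean compound activation plus 3 SD, cut at about 16% in these data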;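 also: peak over basal fluorescence ratio within a 140 s kinetic read after compound addition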
CHRM1 antagonist: antagonists of human M1 muscarinic receptor. P11229. CHO-K1 hM1, Fluo-8 calcium fluorescence, ACh EC80 antagonist. inhibition, % at 3 µM. 360,000 compounds, 1.3% hits. AID 588852;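 active = percent inhibition above its own plate's cutoff, namely the mean of that plate's compound wells plus 3 SD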;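 also: peak over basal fluorescence ratio during 140 s after agonist addition; 0% = ACh EC80 plus DMSO and 100% = DMSO alone without agonist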
CHO-K1 Ca ag: counter-screen for M1 agonists: effect in parental CHO-K1 cells; Fluo-8 calcium fluorescence; scaled to maximal ATP response, vehicle zero; activation, % at 3 µM; 360,000 compounds, 0.48% hits; AID 602248; in the data active = activation above about 15%;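 also: untransfected CHO-K1 host cells lacking M1 receptor as counterscreen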
* marks the source's active call; other numbers are inactive results; · = no result shown; ! = not confirmed by another sample. A selection: hits, their analogues and other compounds. The true share with any hit is near 2.4%.

SMILES	CHO-K1 Ca PAM	CHO-K1 Ca antag	M1 PAM	CHRM1 agonist	CHRM1 antagonist	CHO-K1 Ca ag
Cc1cc(NC(=O)COC(=O)C2CC(=O)N(c3cccc(Cl)c3)C2)no1 (stereo not drawn)	-2.7	-7.1	30.7*	0.5	-3.1	1.2
Cc1ccc(S(=O)(=O)NNC(=O)Nc2ccc([N+](=O)[O-])cc2)c(C)c1	0.3	-3.5	-3.9	-1.9	4.2	3.6
Cc1[nH]c2ccccc2c1/C=N/NC(=O)CNC(=O)c1ccco1	7.9	4.4	9.4	-3.8	-15.9	0.1
O=C(c1cc(-c2ccccc2Cl)on1)N1CCN(C(=O)c2ccco2)CC1	15.4	-12.5	14.3	2.1	-44.0	0.0
CN(C)c1ccc(C(=O)Nc2cccc(S(=O)(=O)N3CCCC3)c2)cc1	13.5	4.0	-24.8	-7.0	46.4*	-0.2
Cc1ccc2c(c1)N(CCC(=O)NC1CCCCC1)C(=O)CO2	9.1	-10.0	9.8	-4.1	-6.1	2.5
c1ccc(-c2cn(-c3ccccc3)c3[n+]2CCCS3)cc1	-10.2	0.7	-5.9	-8.5	7.0	0.1
CCOc1cc(CNCc2ccccc2)ccc1OCc1ccc(Cl)cc1	-12.0	28.8*	1.6	0.1	5.2	20.2*
O=C(CSc1n[nH]c(=O)n1C1CC1)Nc1cc(Cl)ccc1Oc1ccccc1	4.1	25.1*	-15.7	2.4	45.9*	7.8
CC1CCCN(S(=O)(=O)c2ccc(NC(=O)CN3CCN(C)CC3)cc2)C1 (stereo not drawn)	-1.9	7.4	-18.9	-6.1	21.8*	0.0
CCc1cccc2cc3c(N)c(C(=O)Nc4ccc(S(=O)(=O)N5CCCC5)cc4)sc3nc12	15.0	19.4	-7.9	11.0	33.3	16.0*
CCOC(=O)c1c(C)[nH]c(C(=O)CN2C(=O)NC(C)(C)C2=O)c1C	-14.9	6.3	-1.5	-1.6	12.5	0.3
Cn1c(=O)[nH]c(=O)c2c1nc(CN1CCN(c3cccc(Cl)c3)CC1)n2CCc1ccccc1	18.5	-21.6	14.2	1.3	-16.8	0.0
CCn1c(COc2cccc(C)c2C)nnc1SCC(=O)Nc1cc(C)on1	7.3	1.9	12.5	-4.9	-1.3	17.5*
CC1CC(C)CN(C(=O)c2ccc(Br)c(S(=O)(=O)N3CCOCC3)c2)C1 (stereo not drawn)	7.9	-1.7	2.2	-0.7	0.0	1.5
O=C(NCC1CCN(Cc2ccc(Cl)cc2)CC1)C1CCCN(c2ncnc3c2nc2n3CCCCC2)C1 (stereo not drawn)	9.6	-4.1	-41.1	-14.2	102.8*	3.4
CCN(C(=O)C(C)OC(=O)CCCNC(=O)c1ccc(Cl)cc1)c1ccccc1 (stereo not drawn)	3.5	0.6	4.0	-0.7	-5.2	3.6
CN(c1ccc(F)cc1)S(=O)(=O)c1ccc(Cl)c(C(=O)Nc2ccc3c(c2)CCC3)c1	-5.0	-1.5	-6.9	-3.5	12.2	0.9
CCn1c(SCc2cccc(C)c2)nnc1-c1ccc(C)cc1	18.7	-2.7	-2.6	-5.5	10.9	16.2*
CCN(CC)c1ccc(/C=C/C(=O)c2ccc(Br)cc2)cc1	-3.9	72.8*	-24.5	171.0*	79.0*	111.2*
CCN(CC)CCNC(=O)c1ccc(NC(=O)c2cccc(S(=O)(=O)N3c4ccccc4CC3C)c2)cc1 (stereo not drawn)	-26.1	12.8	-22.7	-5.5	100.3*	-0.3
COCCNC(=O)C1Cc2c(ccc3ccccc23)O1 (stereo not drawn)	18.6	-11.3	8.7	-2.7	-8.8	2.0
Cc1ccccc1C(=O)NC1CC2CCCC(C1)N2CC(C)C (stereo not drawn)	-0.9	-3.7	-27.7	-8.9	66.4*	0.2
Cc1ccc(S(=O)(=O)NCCC(=O)NC(C)CCc2ccccc2)cc1 (stereo not drawn)	8.2	-6.6	4.2	-0.9	-18.3	0.4
CC1(C)Cc2cccc(OCC(=O)Nc3cc(C(F)(F)F)ccc3N3CCOCC3)c2O1	-9.0	30.3*	-11.9	-3.4	24.8	0.3
SMILES	CHO-K1 Ca PAM	CHO-K1 Ca antag	M1 PAM	CHRM1 agonist	CHRM1 antagonist	CHO-K1 Ca ag
O=C(CSc1nc(-c2ccco2)cc(C(F)(F)F)n1)Nc1ccc2c(c1)CCC2	-5.0	4.6	6.3	0.3	-27.2	0.1
O=C(NCC1CCN(Cc2cccc(Cl)c2)CC1)C1CCCN(c2ncnc3c2nc2n3CCCCC2)C1 (stereo not drawn)	6.0	-11.9	-23.0	-5.0	75.3*	4.6
COC(=O)CCCCC(=O)OC	11.0	-12.6	17.6	4.9	-15.8	0.3
COc1ccc(N2CCN(C(=O)CCS(=O)(=O)c3ccc4c(c3)NC(=O)CO4)CC2)cc1	1.6	-8.5	4.0	-1.9	-8.1	2.2
Cc1noc(C)c1COc1ccc(C(=O)Nc2nnc(CC(C)C)s2)cc1	3.2	-14.2	3.4	0.3	-3.4	1.0
CSc1nc2sc3c(c2c(=O)n1C1CCCCC1)CCN(C)C3	7.1	-7.1	-22.7	-5.9	29.3*	0.8
CCCCn1c(N)c(N(CCOC)C(=O)c2ccc3c(c2)C(=O)N(c2ccccc2C)C3=O)c(=O)[nH]c1=O	-10.2	7.0	-0.7	-2.4	33.0*	0.1
COc1ccc(/C=N/NC(=O)c2nc(-c3ccccc3)cc(-c3ccccc3)n2)cc1O	-3.7	10.0	-18.9	-5.5	38.5*	5.4
O=c1cc(O)c2c(=O)n(C3CCCCC3)c3ccccc3c2o1	12.1	-0.6	4.7	-3.1	-7.4	0.0
O=C(Nc1ccc(F)c(Cl)c1)Nc1csc2ccccc12	-10.5	27.6*	-15.6	5.6	38.0	13.3
S=c1[nH]c2cc(-c3ccccc3)ccc2o1	-8.3	-0.2	7.3	-0.9	-12.0	0.5
Cc1ccc(CSc2nnc(NC(=O)C3=COCCO3)s2)cc1	-0.3	-3.1	7.4	-2.6	0.4	0.3
C=CCn1c(C)cc(C(=O)COc2ccc(C)nc2[N+](=O)[O-])c1C	-1.9	9.1	-4.6	-1.2	1.9	17.0*
CCC[C@@H](CN1CCC[C@H]1CN1C(N)=NC[C@@H]1Cc1ccccc1)N1C[C@@H](Cc2ccccc2)N(CCCC2CCCC2)C1=N	17.1	-14.4	-32.0	-10.2	33.0	1.3
COc1ccc(C(=O)NNC(=S)NC(=O)c2cccnc2)cc1	-4.0	4.7	-3.8	-5.0	10.1	-0.1
O=C(CN1C(=O)NC2(CCCC2)C1=O)OCCOc1ccc(Cl)cc1	1.4	0.5	0.6	-2.1	-8.4	1.6
CCn1c(SCC(=O)N2CCC(C)CC2)nc2c1c(=O)n(C)c(=O)n2C	10.7	-1.7	27.5*	-6.5	-31.0	0.7
CCN(CC)c1ccc(/C=N/NC(=O)CNC(=O)c2ccc3c(c2)OCCO3)cc1	2.8	-20.6	31.2*	-11.1	-34.5	-0.7
O=C(CN1CCOCC1)Nc1ccccc1F	3.6	-4.1	30.3*	-3.0	-10.1	0.1
O=c1cc(O)c2c(=O)n(-c3ccccc3)c3c(c2o1)CCCCCC3	-11.7	23.7*	-5.0	-4.1	6.2	-0.2
O=C(NC(=S)NC(CO)c1ccccc1)c1ccc(F)cc1 (stereo not drawn)	6.6	-0.8	11.9	-1.8	-7.5	0.6
Cc1cccc(NS(=O)(=O)c2ccc(C)c(C(=O)NCC(c3cccs3)N3CCOCC3)c2)c1 (stereo not drawn)	-2.5	-20.7	3.0	-5.8	-6.5	1.3
CC1(C(=O)Nc2cccc3cccnc23)CCN1Cc1csc2ccccc12 (stereo not drawn)	50.6*	-35.6	-0.4	-2.9	-6.5	1.2

Screening data deposited in PubChem by The Scripps Research Institute Molecular Screening Center.
